Source: PubChem BioAssay (National Center for Advancing Translational Sciences (NCATS))
HTT cytoprotect: qHTS Multiplex Assay to Identify Dual Action Probes in a Cell Model of Huntington: Cytoprotection (ATP); PC12 HTT-Q103 induced, cytoprotection, ATP luminescence, 40 h; AID 1471, 2008; Potency, µM (highest dose often 56.4 µM), inactives show cytoprotection (ATP increase), usual class: activators; hit rate 0.14% among 230,000; also: potency is read from the fitted curve at half-maximal effect; % of control where 0% means no effect; nearly all actives have a fitted effect of over 45% in size
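Huntington model: PC12 line, ecdysone-inducible HTTQ103 exon1–GFP, tebufenozide 100 nM. Test articles in a dose series. Endpoint luminescence from cellular ATP.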
HttQ103 aggreg: qHTS Multiplex Assay to Identify Dual Action Probes in a Cell Model of Huntington: Aggregate Formation (GFP) | PC12 HttQ103-GFP aggregates, Acumen cytometry, 40 h | Potency, µM (titrated, usually from 46.1 µM), for the others: at the highest dose activity change, negative = inhibition, usual class: inhibitors | hit rate 1.1% among 220,000 | AID 1688, 2009; also: potency is read from the fitted curve at half-maximal effect; % is scaled to controls: 0 for no effect and ±100 for the full control effect; nearly all actives have a fitted effect of over 60% in size
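Read-out: GFP aggregate count by laser scanning cytometer (488 nm excitation, 500-530 nm emission, 1–25 µm objects >6 SD above background). Cells: PC12, inducible HTTex1-Q103-GFP, 100 nM tebufenozide; compounds titrated.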
PNC assembly inh: High Content Assay for Compounds that inhibit the Assembly of the Perinucleolar Compartment | PC3M PTB-GFP, PNC prevalence imaging, 16 h; active compounds read low | activity change (PNC), negative = inhibition, % at 10 µM | hit rate 3.1% among 140,000 | AID 2417, 2010;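 active = readout at or below -70, meaning at least 70% loss of cells showing the perinucleolar compartment, a nuclear body marking cancer cells; inconclusive = readout between -30 and a set limit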;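 also: plate controls were DMSO wells for no effect and camptothecin positive control wells for full effect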
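Compounds are pinned in duplicate onto adhered PC3M cells stably expressing GFP-tagged PTB and incubated 16 h at 37 C. Cells are then fixed, nuclei stained with Hoechst, and PNC-positive cells counted.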
HPGD inh: qHTS Assay for Inhibitors of HPGD (15-Hydroxyprostaglandin Dehydrogenase). purified HPGD, NADH fluorescence kinetic, PGE2 substrate. AID 894, 2007. 15-hydroxyprostaglandin dehydrogenase [NAD(+)] (Homo sapiens), P15428. Potency, µM, for the others: at the top dose activity change, negative = inhibition, usual class: inhibitors. hit rate 4.3% among 150,000; active = well fitted inhibition curve with a large enough effect, not every such curve was filed as active; inconclusive = small, poorly fitted or top-dose-only effect, or another doubt; inactive = no such curve, though single readings can be large or run the other way; also: potency is read from the fitted curve at half-maximal effect; % is scaled to controls: 0 for no effect and ±100 for the full control effect
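NADH formation kinetics: reaction with 30 uM PGE2 and 1 mM NAD+ (final), 20 nM enzyme, Tris-HCl pH 8 with Tween 20, after 15 min compound preincubation at room temperature. Fluorescence change, last versus first of five reads.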
ALDH1A1 inh: qHTS Assay for Inhibitors of Aldehyde Dehydrogenase 1 (ALDH1A1) | Aldehyde dehydrogenase 1A1 (Homo sapiens), P00352 | Purified ALDH1A1, NADH fluorescence, propionaldehyde substrate | Potency, µM (titrated, usually from 75.3 µM), inactives show top-dose activity, negative = inhibition, most hits filed as inhibitors | hit rate 7.3% among 220,000 | AID 1030, 2008; active = well fitted inhibition curve with a large enough effect, not every such curve was filed as active; inconclusive = small, poorly fitted or top-dose-only effect, or another doubt; inactive = no such curve, though single readings can be large or run the other way;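 also: potency is read from the fitted curve at half-maximal effect; plate controls were no enzyme wells and a reference inhibitor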
CBFb-RUNX1 inh: qHTS Assay for Compounds Blocking the Interaction Between CBF-beta and RUNX1 for the Treatment of Acute Myeloid Leukemia; Runt-related transcription factor 1 (Homo sapiens) + Core-binding factor subunit beta …; AlphaScreen CBFb-His/RUNX1-biotin binding, biochemical; Potency, µM (titrated, usually from 59.8 µM), without a hit: at the top dose activity, negative = inhibition, most hits filed as inhibitors; 230,000 tested, under 10 active; AID 1477, 2009; also: % of control where 0% means no effect
Target sequence (Q01196 whole entry, looked up): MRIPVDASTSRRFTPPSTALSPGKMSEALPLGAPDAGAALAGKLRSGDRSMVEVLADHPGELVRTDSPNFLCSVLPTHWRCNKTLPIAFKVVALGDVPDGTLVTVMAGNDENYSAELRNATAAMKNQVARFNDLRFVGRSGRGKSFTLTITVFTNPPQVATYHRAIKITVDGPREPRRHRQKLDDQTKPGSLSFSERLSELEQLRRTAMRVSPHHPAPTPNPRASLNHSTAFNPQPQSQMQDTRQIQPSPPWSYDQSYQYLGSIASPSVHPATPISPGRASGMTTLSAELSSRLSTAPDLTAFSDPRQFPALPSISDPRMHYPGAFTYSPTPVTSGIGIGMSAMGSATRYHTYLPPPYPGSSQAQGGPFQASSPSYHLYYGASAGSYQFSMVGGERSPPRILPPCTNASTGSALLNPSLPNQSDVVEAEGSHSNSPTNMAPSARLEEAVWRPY
Target sequence (Q13951 whole entry, looked up): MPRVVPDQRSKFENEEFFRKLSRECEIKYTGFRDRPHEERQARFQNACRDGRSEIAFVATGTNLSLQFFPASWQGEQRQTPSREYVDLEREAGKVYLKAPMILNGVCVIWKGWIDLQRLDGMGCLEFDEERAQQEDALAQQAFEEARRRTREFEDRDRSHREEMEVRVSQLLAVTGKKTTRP
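AlphaScreen proximity signal reports loss of binding between His-tagged CBF-beta and biotin-labelled RUNX1, each at 30 nM. Proteins are pre-associated for 20 minutes, compounds added for 15 minutes, then beads for 90 minutes, all at ambient temperature.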
Numbers without * were called inactive; ? = inconclusive; . = no result given; [ ] = remark or other dose. In the library only some 11% were active in any assay of this set; here they are far more common. Unless noted, calls follow the shape of the dose curve; as a rule, active = well fitted curve in the direction sought with a large enough effect; inconclusive = small, poorly fitted or top-dose-only effect, or another doubt; inactive = no such curve, though single readings can be large; an effect the other way counts as inactive or inconclusive.

SMILES	HTT cytoprotect	HttQ103 aggreg	PNC assembly inh	HPGD inh	ALDH1A1 inh	CBFb-RUNX1 inh
CC(C)C(c1nnnn1C1CCCC1)N1CCOCC1 (centres undefined)	13%[1.9 µM]	-6%	-29	-8%	9%	6%
CC(=O)Oc1ccc2c(=O)c(-c3ccccc3)c(C)oc2c1	12%	-9%	.	.	34%	-21%
Cc1nc(N2CCOCC2)c2nc(-c3ccccc3)n(CCN3CCCCC3)c2n1	-56%	.	.	?	?	-12%
O=C(Cc1cccs1)N1CCN(c2ccc(F)cc2)CC1	16%[10 µM]	9%	38	-9%	1%	-3%
O=C(Cc1ccccc1I)Nc1ccccc1	-1%	.	.	-16%	4%	15%
CS(=O)(=O)N(Cc1ccc(C(=O)NC2CCCC2)cc1)c1ccccc1	-2%[10 µM]	-1%[9.22 µM]	.	.	-9%	7%
COC(=O)CSc1nc(C)c2c(n1)CCCC2	.	.	.	.	11%	1%
Cc1cc(C)cc(NC(=O)c2ccccc2CC[N+](=O)[O-])c1	6%[10 µM]	-17%	30	-18%	2.8µM*	3%
O=C(COC(=O)c1ccccc1S(=O)(=O)N1CCCCC1)NCC(F)(F)F	1%	0%	-4	-13%	-2%	19%
Cc1cnc(CNc2ncncc2-c2ccccc2C)cn1	7%	.	.	.	1%	.
O=C(CSc1nc(-c2ccccc2)ns1)N1CCOCC1	-5%[10 µM]	-3%	.	.	13µM*	2%
CCSc1nnc(NC(=O)C(CC)(C(F)(F)F)C(F)(F)F)s1	-28%	-13%[9.22 µM]	27	-14%	7%	-2%
Cc1ccc(C(=O)OCC(=O)Nc2ccccc2)cc1NC(=O)c1ccco1	?	-5%	19	-7%	-4%	-1%
O=C(COc1ccccc1[N+](=O)[O-])N/N=C/c1cccs1	.	10%	-96*	-8%	0%	-12%
CCN(CC)CCN1C(=O)C(O)=C(C(=O)c2cccs2)C1c1ccc(C)o1 (centres undefined)	-1%[0.074 µM]	1%	?	-9%	22µM*	2%
N[C@@H](CSC1(c2ccc(Cl)cc2)c2ccccc2-c2ccccc21)C(=O)O	8%[10 µM]	.	.	-6%	9%[13.5 µM]	.
O=C(OCC(=O)N1CCN(C(=O)c2ccco2)CC1)c1cc(-c2ccco2)nc2ccccc12	-16%	13%	34	?	?	?
O=C(CC1CCS(=O)(=O)C1)NC1CCCCC1 (centres undefined)	6%	5%	?	-5%	2%	4%
C=CCn1c(COc2ccccc2)nnc1SC(C)C(=O)N/N=C/c1cc(Cl)ccc1O (centres undefined)	-41%	10µM*	5	-18%	10%	-11%
COc1cccc2sc(Nc3nc(-c4ccncc4)cs3)nc12	-75%	-15%	.	.	1%	-7%
c1ccc2c(c1)CCN(c1nc3ccccc3n3cnnc13)C2	-37%	2%	?	?	?	0%
Cc1cc(C)n(-c2nc3c(c(=O)[nH]c(=O)n3C)n2CC(O)COc2ccc(Cl)cc2Cl)n1 (centres undefined)	-64%[10 µM]	-22%	61	3.5µM*	3%	-2%
CN(c1cccc(NS(=O)(=O)c2cccs2)c1)S(C)(=O)=O	-17%[0.074 µM]	?	14	-8%	20µM*	5%
O=C(c1cc(-c2ccc3c(c2)OCO3)on1)N1CCN(c2ccccc2)CC1	-8%	-1%	-8	?	?	-9%
Cc1cccc(N(C(=O)Cn2nnc(-c3ccccc3F)n2)C(C(=O)NC(C)(C)C)c2ccncc2)c1 (centres undefined)	28%[10 µM]	-6%[9.22 µM]	.	.	5%	-6%
SMILES	HTT cytoprotect	HttQ103 aggreg	PNC assembly inh	HPGD inh	ALDH1A1 inh	CBFb-RUNX1 inh
COc1cc(/C=C/C(=O)c2ccc(C)c([N+](=O)[O-])c2)cc(OC)c1O	7%[10 µM]	?	-27	-8%	4%	1%
S=C(Nc1ccc(N2CCOCC2)cc1)Nc1ccc2nc(-c3ccco3)c(-c3ccco3)nc2c1	-22%	-19%	-21	?	7.1µM*	-29%
COCCn1c(C)cc(/C=C2/NC(=O)N(c3ccc(Cl)cc3)C2=O)c1C	.	-9%	-114*	-21%	-7%	-17%
COc1ccccc1C1CC(=O)Oc2cc(C)c(Cl)c(C)c21 (centres undefined)	?	.	.	-13%	?	-22%[89.1 µM]
CN1CC=C2C(C#N)=C(N)C(C#N)(C#N)C(CCc3ccccc3)C2C1 (centres undefined)	-3%[10 µM]	-19%	-14	?	?	2%
CC(C)(C)OC(=O)NCCCCC1=CC2=CC(=O)C(C)(OC(=O)C3CCCC3)C(=O)C2=CO1 (centres undefined)	?	.	.	-8%	17%	21%
COCCn1cnc2c1-c1ccc(OC)c(c1)OC/C=C\COc1cccc-2c1	.	.	.	.	.	-17%
COc1ccc(-c2[nH]c(-c3ccccc3)nc2SCC(=O)Nc2nccs2)cc1	.	12%	-98*	-25%	5%	20%[2.36 µM]
Cc1ccc(S(=O)(=O)NN=C2CCC(C(C)(C)C)CC2)cc1[N+](=O)[O-] (centres undefined)	14%[10 µM]	4%	-26	-8%	6.3µM*	-7%
O=C(Cn1cnc2c(nnn2Cc2ccccc2)c1=O)c1ccccc1	-10%	-13%	-9	22µM*	-16%	-4%
CCN(CC)C(=O)CSc1ncnc2c1nnn2-c1ccc(OC)cc1	9%	?	0	-15%	4µM*	8%
N#Cc1c(NC(=O)CN2CCN(C(=O)c3ccco3)CC2)sc2c1CCCCC2	14%[10 µM]	?	-26	8.9µM*	7.1µM*	-19%
O=C1CNC(=O)/C1=C\N1CCN(C(c2ccccc2)c2ccccc2)CC1	-3%	2%	26	-4%	-14%	5%
CCSc1cc(C2C(C#N)=C(N)OC(C)=C2C(=O)OC)c(C)o1 (centres undefined)	-10%	12%	28	-26%	20µM*	10%
CCCCC(=O)N1C/C=C\C(c2ccc(OC)cc2)N(Cc2ccc(F)cc2)C(=O)C1C (centres undefined)	.	.	.	.	.	10%
CCOc1ccc(C(=O)c2ccc(O)c(O)c2O)cc1	.	.	.	?	9.5µM*	.
N#CC1=C(SCC(=O)c2cc3ccccc3oc2=O)NC(=O)C(C#N)C12CCCC2 (centres undefined)	5%[10 µM]	?	-23	?	1.1µM*	3%
O=C(/C(=C/O)N=Nc1cccc(C(F)(F)F)c1)c1ccccc1	-51%	?	.	.	7.5µM*	11%
